Measurements from PubChem BioAssay AID1159580 (chemical genetic matrix, 2015).
Out of some 5,500 compounds screened, about 2,000 (36%) were called active. Another 18% or so got no clear call; they are omitted. No stated cut-off is given here; in the data, active means normalized growth mostly below about 0.91 (no sharp cut-off); inconclusive means no clear call, values can overlap the other calls; inactive means mostly above about 0.92. The list shows a part of the results.

Assay: chemical genetic growth profiling, strain panel (AID 1159580);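 further: tested at 20 µM; growth read once vehicle control cultures reached saturation at 30 °C; 1 = growth at the plate median or of vehicle wells; lower values mean less growth of the strain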
Conditions: growth OD

Measured: normalized growth

O=c1cccc2n1CC1CC2CN2CCCC[C@@H]12 (stereo not given in full)
inactive: S. cerevisiae deletion strains, locus YJR043C, strain POL32, hits give low values 0.982 | S. cerevisiae deletion strains, locus YJR066W, strain TOR1, hits give low values 0.98 | S. cerevisiae deletion strains, locus YJR075W, strain HOC1, hits give low values 0.986 | S. cerevisiae deletion strains, locus YKL009W, strain mrt4, hits give low values 0.977 | S. cerevisiae deletion strains, locus YKL068W, hits give low values 0.983 | S. cerevisiae deletion strains, locus YKL085W, strain MDH1 (second series), hits give low values 0.986 | S. cerevisiae deletion strains, locus YKL085W, strain MDH1, hits give low values 0.986 | S. cerevisiae deletion strains, locus YKL160W, strain elf1, hits give low values 0.996 | S. cerevisiae deletion strains, locus YKR001C, strain vps1, hits give low values 1 | S. cerevisiae deletion strains, locus YKR026C, strain gcn3, hits give low values 0.965 | S. cerevisiae deletion strains, locus YKR091W, strain srl3, hits give low values 0.978 | S. cerevisiae deletion strains, locus YLL001W, strain dnm1, hits give low values 0.987 | S. cerevisiae deletion strains, locus YLL026W, hits give low values 0.976 | S. cerevisiae deletion strains, locus YLL041C, strain sdh2, hits give low values 0.98 | S. cerevisiae deletion strains, locus YLR027C, strain aat2, hits give low values 0.984 | S. cerevisiae deletion strains, locus YLR039C, strain RIC1, hits give low values 1 | S. cerevisiae deletion strains, locus YLR058C, strain SHM2, hits give low values 0.978 | S. cerevisiae deletion strains, locus YLR102C, strain apc9, hits give low values 0.982 | S. cerevisiae deletion strains, locus YLR113W, strain HOG1, hits give low values 0.985 | S. cerevisiae deletion strains, locus YLR221C, strain rsa3, hits give low values 1 | S. cerevisiae deletion strains, locus YLR258W, strain gsy2, hits give low values 0.978 | S. cerevisiae deletion strains, locus YLR262C, strain YPT6 (second series), hits give low values 1.01 | S. cerevisiae deletion strains, locus YLR262C, strain YPT6, hits give low values 0.955 | S. cerevisiae deletion strains, locus YLR268W, strain sec22, hits give low values 1.03 | S. cerevisiae deletion strains, locus YLR320W, strain mms22, hits give low values 0.974 | S. cerevisiae deletion strains, locus YLR330W, strain CHS5, hits give low values 0.997 | S. cerevisiae deletion strains, locus YLR342W, strain FKS1 (second series), hits give low values 1.01 | S. cerevisiae deletion strains, locus YLR342W, strain FKS1, hits give low values 0.975 | S. cerevisiae deletion strains, locus YLR357W, strain rsc2, hits give low values 0.943 | S. cerevisiae deletion strains, locus YLR370C, strain arc18, hits give low values 0.989 | S. cerevisiae deletion strains, locus YLR371W, strain rom2, hits give low values 0.977 | S. cerevisiae deletion strains, locus YLR384C, strain iki3, hits give low values 0.976 | S. cerevisiae deletion strains, locus YLR418C, strain cdc73, hits give low values 0.957 | S. cerevisiae deletion strains, locus YML016C, strain PPZ1, hits give low values 0.991 | S. cerevisiae deletion strains, locus YML032C, strain rad52, hits give low values 0.987 | S. cerevisiae deletion strains, locus YML120C, strain ndi1, hits give low values 1.02 | S. cerevisiae deletion strains, locus YML124C, strain tub3, hits give low values 0.978 | S. cerevisiae deletion strains, locus YMR058W, strain fet3, hits give low values 0.987 | S. cerevisiae deletion strains, locus YMR078C, strain ctf18, hits give low values 0.98 | S. cerevisiae deletion strains, locus YMR125W, strain sto1, hits give low values 0.944 | S. cerevisiae deletion strains, locus YMR129W, hits give low values 0.987 | S. cerevisiae deletion strains, locus YMR205C, strain PFK2, hits give low values 0.928 | S. cerevisiae deletion strains, locus YMR223W, strain ubp8, hits give low values 0.958 | S. cerevisiae deletion strains, locus YMR231W, strain pep5, hits give low values 0.98 | S. cerevisiae deletion strains, locus YMR263W, strain SAP30, hits give low values 0.981 | S. cerevisiae deletion strains, locus YMR307W, strain GAS1, hits give low values 1.04 | S. cerevisiae deletion strains, locus YNL067W, strain RPL9B, hits give low values 0.989 | S. cerevisiae deletion strains, locus YNL071W, strain lat1, hits give low values 0.994 | S. cerevisiae deletion strains, locus YNL153C, strain GIM3, hits give low values 0.993 | S. cerevisiae deletion strains, locus YNL183C, strain NPR1, hits give low values 0.993 | S. cerevisiae deletion strains, locus YNL209W, strain ssb2, hits give low values 0.984 | S. cerevisiae deletion strains, locus YNL233W, strain BNI4, hits give low values 1 | S. cerevisiae deletion strains, locus YNL248C, strain rpa49, hits give low values 1.01 | S. cerevisiae deletion strains, locus YNL250W, strain rad50, hits give low values 0.967 | S. cerevisiae deletion strains, locus YNL271C, strain bni1, hits give low values 0.996 | S. cerevisiae deletion strains, locus YNL298W, strain CLA4, hits give low values 0.986 | S. cerevisiae deletion strains, locus YNL307C, strain MCK1, hits give low values 0.981 | S. cerevisiae deletion strains, locus YNL322C, strain KRE1 (second series), hits give low values 0.976 | S. cerevisiae deletion strains, locus YNR049C, strain mso1, hits give low values 0.974 | S. cerevisiae deletion strains, locus YNR052C, strain pop2, hits give low values 0.979 | S. cerevisiae deletion strains, locus YOL006C, strain TOP1, hits give low values 1.04 | S. cerevisiae deletion strains, locus YOL012C, strain htz1 0.724 | S. cerevisiae deletion strains, locus YOL147C, strain pex11, hits give low values 0.98 | S. cerevisiae deletion strains, locus YOR001W, strain rrp6, hits give low values 0.993 | S. cerevisiae deletion strains, locus YOR061W, strain CKA2, hits give low values 0.962 | S. cerevisiae deletion strains, locus YOR069W, strain VPS5, hits give low values 0.999 | S. cerevisiae deletion strains, locus YOR070C, strain gyp1, hits give low values 0.99 | S. cerevisiae deletion strains, locus YOR080W, strain dia2, hits give low values 0.971 | S. cerevisiae deletion strains, locus YOR083W, strain WHI5, hits give low values 1.02 | S. cerevisiae deletion strains, locus YOR106W, strain vam3, hits give low values 0.985 | S. cerevisiae deletion strains, locus YOR136W, strain idh2, hits give low values 0.973 | S. cerevisiae deletion strains, locus YOR144C, strain elg1, hits give low values 0.976 | S. cerevisiae deletion strains, locus YOR184W, strain ser1, hits give low values 0.973 | S. cerevisiae deletion strains, locus YOR231W, strain MKK1, hits give low values 1.03 | S. cerevisiae deletion strains, locus YOR265W, strain rbl2, hits give low values 0.968 | S. cerevisiae deletion strains, locus YOR270C, strain vph1, hits give low values 0.987 | S. cerevisiae deletion strains, locus YOR290C, strain snf2, hits give low values 0.951 | S. cerevisiae deletion strains, locus YOR316C, strain cot1, hits give low values 0.976 | S. cerevisiae deletion strains, locus YPL051W, strain arl3, hits give low values 1 | S. cerevisiae deletion strains, locus YPL078C, strain atp4, hits give low values 0.999 | S. cerevisiae deletion strains, locus YPL106C, strain sse1, hits give low values 0.927 | S. cerevisiae deletion strains, locus YPL240C, strain hsp82, hits give low values 0.994 | S. cerevisiae deletion strains, locus YPL241C, strain CIN2, hits give low values 0.994 | S. cerevisiae deletion strains, locus YPL256C, strain CLN2, hits give low values 1.01 | S. cerevisiae deletion strains, locus YPR119W, strain clb2, hits give low values 0.976 | S. cerevisiae deletion strains, locus YPR141C, strain kar3, hits give low values 0.97 | S. cerevisiae deletion strains, locus YPR163C, strain tif3, hits give low values 0.973 | S. cerevisiae deletion strains, locus YPR167C, strain met16, hits give low values 0.973 | S. cerevisiae deletion strains, strain wtn01, hits give low values 1.04 | S. cerevisiae strains, strain wild type, hits give low values 1
